Measured values as given in PubChem BioAssay AID1813 (Broad Institute, 2009).
The whole screen tested about 300,000 compounds, of which about 2,500 (0.83%) were called active. No stated cut-off is given here; in the data, active means inhibition above about 60%; inconclusive means no clear call, values can overlap the other calls; inactive means below that. Many of the other results were omitted from the sample, so actives are more common in it than they were.

Experiment: MLPCN primary screen, SNCA 5' untranslated region (AID 1813);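 further: H4 neuroglioblastoma cells stably carrying SNCA 5'UTR luciferase fusion; 0% = DMSO wells and 100% = positive control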
Settings: alpha-synuclein 5'UTR reporter, inhibitor activity; hits give high values; tested at 7.5 µM

inhibition, inactive:
CN(CC(=O)NCc1cccnc1)S(=O)(=O)c1cc(Cl)ccc1Cl 5.11%
O=C(COC(=O)c1ccc(Cl)nc1)NCc1ccc2c(c1)OCO2 17.3%
COc1ccc(C(C)=O)cc1COc1ccc(Cl)c(C)c1 50.7%
CCN1CCN(CC(=O)c2cc(OC)c(OC)c(OC)c2)CC1 -44%
CN(C)CCCN(C(=O)c1ccc(S(=O)(=O)N2CCCCCC2)cc1)c1nc2cc3c(cc2s1)OCCO3 -27.7%
O=C(NCc1ccccc1)c1onc(CSc2nc3ccccc3[nH]2)c1C(=O)NCc1ccccc1 21.2%
Cc1ccc2nc(-c3ccc(SCC(=O)Nc4cc(C)on4)nc3)[nH]c2c1 -160%
CC12CCC(C(=O)N(c3cccc(Cl)c3)C1=O)C2(C)C (stereo not drawn) 15.6%
CC1(c2ccc(Cl)cc2)NC(=O)N(CC(=O)c2ccc3c(c2)OCO3)C1=O (stereo not drawn) -7.93%
Cc1ccc(CS(=O)(=O)c2ncc(Cl)c(C(=O)Nc3nnc(C)s3)n2)cc1 -37.4%
COc1ccc(S(=O)(=O)Nc2ccc3c(c2)OCO3)cc1Cl -17.5%
CCCCCc1ccc(-c2ccc(C(=O)O)cc2)nc1 -19.1%
CCN(CC)CCNCc1ccc(OCc2ccc(Cl)nc2)c(OC)c1 -27.5%
Cc1ccc2c(c1)NCC(C(=O)NC1CCC(C)CC1)O2 (stereo not drawn) -67.9%
CC(C)C[C@H](CO)Nc1nc(N(C)c2cccc(Cl)c2)c2ncn(C(C)C)c2n1 24.9%
COc1cc(SC)ccc1C(=O)Nc1cc(C)ccn1 -8.42%
CC(=O)NN1C(=O)c2ccccc2NC1c1ccccc1 (stereo not drawn) 19.3%
O=C(NC1CCCC1)C(c1ccc(N2CCOCC2)cc1)N(C(=O)c1ccco1)c1ccccc1F (stereo not drawn) -5.34%
CN(CC(=O)NCc1ccncc1)S(=O)(=O)c1ccc(Br)cc1 -15.9%
COc1ccc(/C=C/c2noc(-c3ccccc3OC(C)=O)n2)cc1 -34.8%
COc1ccc(C/C(C)=N/NC(=O)c2ccncc2)cc1 6.51%
Cc1cc(Nc2ccc(Cl)cc2)nc(N2CCOCC2)n1 -19%
COC(=O)c1scc(C)c1NC(=O)CSc1ccc(Cl)cc1 14.7%
Oc1ccc(/C=N/Nc2ccc(C(F)(F)F)cn2)cc1O -195%
CCOC(=O)c1ccccc1C(=O)N1CCOCCOCCOCC1 7.43%
CCOC(=O)CSC1=C(C#N)C(c2ccco2)C(C(=O)OCc2ccccc2)=C(C)N1 (stereo not drawn) 10.5%
O=C(O)CCn1c(SCc2cc(=O)n3ccccc3n2)nc2ccsc2c1=O -7.14%
Cc1ccc(-c2cc(=O)c3ccc(F)cc3[nH]2)cc1 -68.9%
Cc1noc(C)c1/C=N/Nc1ccc2ccccc2n1 -146%
COc1cc(OC)cc(C(=O)NC2CCN(C(=O)N3c4ccccc4Sc4ccccc43)CC2)c1 47.3%
CC(Oc1ccccc1)C(=O)NN1Cc2ccccc2C1=N (stereo not drawn) -12.4%
Cc1onc(-c2ccccc2Cl)c1C(=O)OCC(=O)c1ccccc1 12.5%
Brc1ccc(-c2csc(N/N=C/c3ccc4c(c3)OCO4)n2)cc1 -59.4%
Cc1ccc(-n2c(O)c(C=Nc3ccc(S(=O)(=O)Nc4ncccn4)cc3)c3ccccc3c2=O)cc1C 13.1%
CC1=NN(/C(=N\c2nnc(C)s2)Nc2ccccc2)[C@H](c2ccc(C)cc2)S1 -19.5%
COC(=O)c1ccc(NS(=O)(=O)c2cc3c4c(c2)C(C)C(=O)N4CCC3)cc1 (stereo not drawn) 8.87%
CCN(CC(=O)Nc1c(F)cccc1F)C(=O)c1ccc(S(=O)(=O)N2CCCCC2)cc1 6.51%
CC(NC(=O)c1cccc2ccccc12)c1ccc2c(c1)CCCC2 (stereo not drawn) 5.38%

inhibition, active:
CCOc1ccccc1NC(=O)Cn1nnc(C(=O)NCc2cccs2)c1N 84.9%
O=c1cc(-c2ccccc2)[nH]c2cc(F)ccc12 93.3%
COc1ccc(NC(=O)/C(Cl)=C(/Cl)S(=O)Cc2ccc(C)cc2)cn1 (stereo not drawn) 106%
CC(=O)c1ccc(S(=O)(=O)N2CCN(C(=O)/C=C/c3ccc4ccccc4n3)CC2)cc1 62.4%
O=C(NC(Nc1nc2ccc([N+](=O)[O-])cc2s1)(C(F)(F)F)C(F)(F)F)c1ccccc1 94.1%
Oc1c(Cl)cc(Cl)c(Cl)c1Cc1c(O)c(Cl)cc(Cl)c1Cl 77.3%
CN(C)CCCN(C(=O)c1ccc(S(=O)(=O)N2CCCc3ccccc32)cc1)c1nc2ccc(F)cc2s1 74.2%
O=c1oc2ccccc2cc1-c1cn(-c2ccccc2)c(=S)[nH]1 119%
COc1ccc(-c2nc(-c3ccccc3)no2)c(OC)c1 68.9%
CCC(C)Cn1c(O)cc2nn(-c3nc4ccccc4s3)c(=O)c-2c1C (stereo not drawn) 97.8%
